# Experimental data reported in PubChem BioAssay (EPA / NIEHS).
# “And” between values parts separate entries of the source, which are not always exact repeats. Identical values can stand only once. More than one record can exist for a structure, and the calls need not agree. The source made the active and inactive calls. Rule for the calls: active = hit-call score of the fitted dose curve at least 0.9, where 1 is the maximum; inactive = score below 0.9.
# Assays:
# [1] = target: Bile acid receptor (Homo sapiens) (UniProt Q96RI1); assay: ATG_IR1_CIS: Attagene CIS-FACTORIAL HepG2 Assay for human Nuclear Receptor Subfamily 1 Group H Member 4 (NR1H4), IR1 submotif (AID 2282946); conditions: IR1 reporter transcription, actives raise or lower the signal
# Procedure, shortened: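 HepG2 cells transiently transfected with multiplexed cis-element reporter units read endogenous transcription factor activity. After 24 h compound exposure, reporter mRNA was quantified by RT-PCR, fluorescent labelling, HpaI digestion and capillary electrophoresis; bidirectional fitting versus DMSO baseline.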
# [2] = ATG_ISRE_CIS: Attagene CIS-FACTORIAL HepG2 Assay for human Interferon Regulatory Factor 1 (IRF1) binding to an Interferon-Stimulated Response Element (ISRE) (AID 2282948); conditions: HepG2 ISRE cis-reporter (Attagene), mRNA transcription readout; actives raise or lower the signal
# Procedure, shortened: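 Endogenous transcription factor activity read as reporter transcript abundance via RT-PCR and capillary electrophoresis. HepG2 cells transiently transfected, 24 h chemical exposure. Gain or loss fitted against DMSO baseline.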
# [3] = ATG_M_32_CIS: Attagene CIS-FACTORIAL HepG2 Assay for M32 Transcription Factor (Internal Marker) (AID 2282949); conditions: HepG2 Attagene cis-factorial M32 reporter, mRNA; actives raise or lower the signal;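 note: background control marker of the multiplexed CIS panel rather than a real target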
# Procedure, shortened: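 Transient MRTU transfection of HepG2; 24 h compound treatment; TriZol RNA, oligo(dT) RT, reporter PCR, 6-FAM primer extension, HpaI cut, CE. Gain/loss of signal vs DMSO.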
# [4] = ATG_M_06_CIS: Attagene CIS-FACTORIAL HepG2 Assay for M06 Transcription Factor (Internal Marker) (AID 2282950); conditions: HepG2 Attagene CIS-FACTORIAL M06 internal marker reporter; actives raise or lower the signal
# Procedure, shortened: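 Read-out is fluorescence of labelled reporter cDNA fragments resolved by capillary electrophoresis after RT-PCR. Cells: HepG2 carrying transfected cis-promoter reporter units, treated 24 h. Gain or loss of signal fitted relative to DMSO.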
# [5] = target: Hypoxia-inducible factor 1-alpha (Homo sapiens) (UniProt Q16665); assay: ATG_HIF1a_CIS: Attagene CIS-FACTORIAL HepG2 Assay for human Hypoxia Inducible Factor 1 (HIF1A) (AID 2282951); conditions: HepG2 Attagene cis-factorial HIF1a reporter transcription; actives raise or lower the signal
# Procedure, shortened: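 HepG2, transient cis-reporter library, 24 h dosing. RNA → RT (oligo dT) → PCR → 6-FAM primer extension → HpaI → CE. Bidirectional curve fit vs DMSO.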
# [6] = target: Hepatocyte nuclear factor 6 (Homo sapiens) (UniProt Q9UBC0); assay: ATG_HNF6_CIS: Attagene CIS-FACTORIAL HepG2 Assay for human Hepatocyte Nuclear Factor 6 (HNF6) (AID 2282952); conditions: HepG2 Attagene cis-factorial HNF6 reporter transcription; actives raise or lower the signal
# Procedure, shortened: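 Twenty-four-hour chemical treatment of reporter-transfected HepG2 cells precedes RNA isolation, DNase-treated reverse transcription and PCR of reporter sequences. Labelled fragments are sized by capillary electrophoresis and fitted bidirectionally versus DMSO.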
# [7] = target: Heat shock factor protein 1 (Homo sapiens) (UniProt Q00613); assay: ATG_HSE_CIS: Attagene CIS-FACTORIAL HepG2 Assay for human Heat Shock Transcription Factor 1 (HSE) (AID 2282953); conditions: HepG2 HSE cis-reporter, Attagene RNA transcription; actives raise or lower the signal
# Procedure, shortened: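 HepG2, transient MRTU transfection, cis-promoter reporters (endogenous TF activity). 24 h compound. RNA → oligo(dT) RT → PCR → 6-FAM primer extension → HpaI cut → CE. Bidirectional fit vs DMSO.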
# [8] = ATG_MRE_CIS: Attagene CIS-FACTORIAL HepG2 Assay for human Metal Responsive Element (MRE) (AID 2282954); conditions: HepG2 MRE cis-reporter transcription, Attagene multiplex; actives raise or lower the signal
# Procedure, shortened: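 Multiplexed cis-reporter assay in human HepG2 liver cells, 24 h incubation with test chemical. Reporter transcripts measured by RT-PCR and capillary electrophoresis; values from bidirectional curve fitting versus DMSO.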
# [9] = ATG_PBREM_CIS: Attagene CIS-FACTORIAL HepG2 Assay for human Phenobarbital-responsive Enhancer Module (PBREM) (AID 2282955); conditions: HepG2 PBREM cis-reporter, Attagene multiplexed transcription; actives raise or lower the signal
# Procedure, shortened: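 HepG2, transient MRTU transfection, 24 h dosing; RNA → oligo(dT) RT → PCR → 6-FAM extension → HpaI → CE. Bidirectional fit vs DMSO.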
# [10] = ATG_GRE_CIS: Attagene CIS-FACTORIAL HepG2 Assay for human Glucocorticoid Response Elements (GRE) (AID 2282947); conditions: HepG2 GRE cis-reporter, Attagene multiplex mRNA; actives raise or lower the signal
# Procedure, shortened: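 Multiplexed cis-reporter mRNA induction, HepG2, 24 h post-dose. RT-PCR, FAM-labelled, HpaI-digested amplicons by CE. Bidirectional fit vs DMSO.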
# Sequence of Heat shock factor protein 1 (Homo sapiens) (Q00613 whole entry, looked up): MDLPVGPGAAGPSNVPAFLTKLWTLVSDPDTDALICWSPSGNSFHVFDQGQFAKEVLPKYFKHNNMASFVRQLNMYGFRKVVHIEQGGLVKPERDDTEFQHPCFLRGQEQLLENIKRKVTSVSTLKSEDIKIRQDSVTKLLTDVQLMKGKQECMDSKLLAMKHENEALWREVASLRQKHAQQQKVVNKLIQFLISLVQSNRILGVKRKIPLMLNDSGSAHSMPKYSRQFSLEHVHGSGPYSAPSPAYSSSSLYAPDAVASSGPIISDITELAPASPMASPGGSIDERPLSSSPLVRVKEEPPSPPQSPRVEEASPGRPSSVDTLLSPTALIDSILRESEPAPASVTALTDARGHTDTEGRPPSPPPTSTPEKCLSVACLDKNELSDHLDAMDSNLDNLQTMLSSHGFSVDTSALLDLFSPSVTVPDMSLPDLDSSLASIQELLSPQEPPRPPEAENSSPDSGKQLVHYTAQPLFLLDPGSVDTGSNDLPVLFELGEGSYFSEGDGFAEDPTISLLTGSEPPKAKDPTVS
# Sequence of Hepatocyte nuclear factor 6 (Homo sapiens) (Q9UBC0 whole entry, looked up, the tested form may be a part): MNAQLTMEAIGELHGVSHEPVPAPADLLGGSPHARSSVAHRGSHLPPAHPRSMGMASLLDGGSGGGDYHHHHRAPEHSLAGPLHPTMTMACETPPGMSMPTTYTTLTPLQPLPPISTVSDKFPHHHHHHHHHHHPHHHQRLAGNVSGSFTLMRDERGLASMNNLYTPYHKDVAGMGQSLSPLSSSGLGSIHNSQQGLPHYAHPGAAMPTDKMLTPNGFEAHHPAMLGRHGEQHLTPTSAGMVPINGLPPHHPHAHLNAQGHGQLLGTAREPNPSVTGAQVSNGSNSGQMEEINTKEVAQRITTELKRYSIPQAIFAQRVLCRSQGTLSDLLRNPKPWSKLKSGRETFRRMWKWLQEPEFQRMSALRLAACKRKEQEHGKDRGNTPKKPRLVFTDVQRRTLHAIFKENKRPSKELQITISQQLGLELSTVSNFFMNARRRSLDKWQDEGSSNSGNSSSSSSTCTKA
# Sequence of Bile acid receptor (Homo sapiens) (Q96RI1 whole entry, looked up): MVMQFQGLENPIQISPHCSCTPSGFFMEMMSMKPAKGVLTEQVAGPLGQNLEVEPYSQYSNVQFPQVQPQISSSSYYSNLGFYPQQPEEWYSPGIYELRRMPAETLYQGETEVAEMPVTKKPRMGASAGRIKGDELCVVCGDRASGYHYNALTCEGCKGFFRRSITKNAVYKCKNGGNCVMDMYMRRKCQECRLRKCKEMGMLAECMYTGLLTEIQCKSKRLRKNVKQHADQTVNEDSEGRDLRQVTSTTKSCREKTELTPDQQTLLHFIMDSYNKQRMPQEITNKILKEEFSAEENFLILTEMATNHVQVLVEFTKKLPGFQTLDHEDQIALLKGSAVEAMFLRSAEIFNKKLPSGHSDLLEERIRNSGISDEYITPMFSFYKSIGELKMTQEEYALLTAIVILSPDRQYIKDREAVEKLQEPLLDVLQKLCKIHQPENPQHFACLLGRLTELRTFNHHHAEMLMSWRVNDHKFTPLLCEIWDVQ
# Sequence of Hypoxia-inducible factor 1-alpha (Homo sapiens) (Q16665 whole entry, looked up): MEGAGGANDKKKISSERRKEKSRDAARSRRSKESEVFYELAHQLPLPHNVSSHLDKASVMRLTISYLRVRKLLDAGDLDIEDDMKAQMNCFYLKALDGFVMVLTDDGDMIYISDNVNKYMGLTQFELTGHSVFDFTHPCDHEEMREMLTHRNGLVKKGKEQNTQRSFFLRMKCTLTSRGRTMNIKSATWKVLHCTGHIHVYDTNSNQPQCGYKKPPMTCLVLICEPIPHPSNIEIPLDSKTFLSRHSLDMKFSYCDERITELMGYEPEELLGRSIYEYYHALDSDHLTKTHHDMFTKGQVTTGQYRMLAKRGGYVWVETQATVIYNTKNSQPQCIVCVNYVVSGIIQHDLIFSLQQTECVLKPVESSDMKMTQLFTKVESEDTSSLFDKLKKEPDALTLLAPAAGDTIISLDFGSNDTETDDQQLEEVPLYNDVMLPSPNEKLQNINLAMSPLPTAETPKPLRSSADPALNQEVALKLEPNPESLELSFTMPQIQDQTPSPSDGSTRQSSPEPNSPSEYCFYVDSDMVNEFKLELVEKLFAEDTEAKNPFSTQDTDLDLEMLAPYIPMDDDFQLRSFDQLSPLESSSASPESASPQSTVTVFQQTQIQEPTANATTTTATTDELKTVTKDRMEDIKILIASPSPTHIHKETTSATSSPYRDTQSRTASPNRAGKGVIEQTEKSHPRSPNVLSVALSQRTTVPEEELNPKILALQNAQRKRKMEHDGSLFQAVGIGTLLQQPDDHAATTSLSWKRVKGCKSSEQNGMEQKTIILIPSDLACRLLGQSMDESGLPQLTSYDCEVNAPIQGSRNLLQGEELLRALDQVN
Structure (SMILES),outcome [1],outcome [2],outcome [3],outcome [4],outcome [5],outcome [6],outcome [7],outcome [8],outcome [9],outcome [10],AC50 [5],AC50 [8],AC50 [9],AC50 [1],AC50 [10],AC50 [2],AC50 [6],AC50 [7]
C1CC2OC2CC1C1CO1 (stereo not given),inactive,inactive,inactive,inactive,inactive,inactive,inactive,inactive,inactive,–,–,–,–,–,–,–,–,–
COc1ccc(O)c(C(C)(C)C)c1,inactive,inactive,inactive,inactive,–,inactive,–,–,–,inactive,52.6 µM (active),148 µM (active),25.7 µM (active),–,–,–,–,–
CCSC(=O)N(CC)C1CCCCC1,inactive,inactive,inactive,inactive,inactive,–,inactive,inactive,–,inactive,–,–,–,–,–,–,–,–
Cc1cccc(C)c1N,inactive,inactive,inactive,inactive,inactive,–,–,inactive,–,inactive,–,–,–,–,–,–,–,–
CC(C)(c1ccccc1)c1ccc(O)cc1,inactive,inactive,inactive,inactive,inactive,inactive,–,inactive,inactive,inactive,52.5 µM (active) and 12.7 µM (active),33.4 µM (active) and 52.1 µM (active) and 43.1 µM (active),33.4 µM (active),33.4 µM (active),51.3 µM (active),–,–,–
CCC(=O)O[C@H]1CC[C@H]2[C@@H]3CCC4=CC(=O)CC[C@]4(C)[C@H]3CC[C@]12C,–,inactive,inactive,inactive,inactive,inactive,–,–,inactive,inactive,100 µM (active) and 122 µM (active),136 µM (active) [middle of 4 runs],136 µM (active) and 100 µM (active),–,157 µM (active),100 µM (active) and 131 µM (active),169 µM (active) and 187 µM (active),–
C[C@]12CCC(=O)C=C1CC[C@@H]1[C@@H]2CC[C@@]2(C)[C@H]1CC[C@]2(C)O,inactive,inactive,inactive,inactive,inactive,–,inactive,inactive,inactive,inactive,–,132 µM (active) and 129 µM (active) and 79.4 µM (active),–,–,–,–,–,–
Oc1ccc(C(c2ccc(O)cc2)(C(F)(F)F)C(F)(F)F)cc1,–,inactive,inactive,inactive,inactive,–,–,–,inactive,inactive,–,16.2 µM (active) [middle of 4 runs],–,–,–,20.1 µM (active) and 11.1 µM (active),–,16.3 µM (active) [middle of 4 runs]
O=NN(c1ccccc1)c1ccccc1,inactive,inactive,inactive,inactive,inactive,–,–,inactive,–,inactive,–,–,–,–,–,–,–,–
CO/C=C(/C(=O)OC)c1ccccc1COc1cccc(C(F)(F)F)n1,–,inactive,inactive,inactive,inactive,–,–,–,inactive,–,–,44.3 µM (active),–,26.4 µM (active),–,–,–,–
Clc1ccc(C(c2ccccc2Cl)C(Cl)(Cl)Cl)cc1 (stereo not given),–,inactive,inactive,inactive,inactive,–,–,inactive,inactive,inactive,18.4 µM (active),70.5 µM (active) and 36.9 µM (active),–,–,–,70.5 µM (active) and 82.3 µM (active),–,–
CCC(C)(c1ccc(O)cc1)c1ccc(O)cc1,inactive,inactive,inactive,inactive,inactive,–,–,–,inactive,–,75.9 nM (active) and 26.2 µM (active),–,1.17 µM (active),43 µM (active) and 33.4 µM (active) and 54.5 µM (active),–,45.6 µM (active) and 50.3 µM (active) and 33.4 µM (active),–,–
O=C(O)C(F)(F)C(F)(F)C(F)(F)C(F)(F)C(F)(F)C(F)(F)C(F)(F)C(F)(F)F,inactive,inactive,inactive,inactive,inactive,–,–,inactive,–,inactive,50 µM (active),210 µM (active) and 50 µM (active),–,–,–,150 µM (active) and 46.3 µM (active),–,–
CCC(C)c1cc([N+](=O)[O-])cc([N+](=O)[O-])c1O (stereo not given),inactive,–,inactive,inactive,inactive,–,inactive,–,inactive,inactive,–,13.5 µM (active),–,–,–,8.83 µM (active),–,–
Cc1cc(O)ccc1Cl,inactive,inactive,inactive,inactive,inactive,inactive,–,inactive,–,inactive,–,–,–,–,–,–,–,–
